Data: article PMC8222333, “AsCas12a ultra nuclease facilitates the rapid generation of therapeutic cell medicines”

Assays:
Experiment in all cases: Spec-seq (native PAGE EMSA with sequencing of bound and unbound); 25 mM Tris-HCl pH 7.4, 150 mM KCl, 5 mM MgCl2, 10% glycerol, 1 mM DTT, 40 ng/uL salmon sperm DNA; 400 nM Cas12a, 480 nM crRNA, 50 nM library, 37 C 1 h; native PAGE at room temperature; high values mean tight binding
Settings in all cases: protein: recombinant
[1] = target: dAsCas12a Ultra (Acidaminococcus sp., UniProt U2UMQ6 1-1307, M537R;F870L;D908A;E993A;D1235A)
[2] = target: dAsCas12a E174R (Acidaminococcus sp., UniProt U2UMQ6 1-1307, E174R;D908A;E993A;D1235A);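 also: relative affinity from the bound to unbound sequence frequency ratio in Spec-seq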
[3] = target: dAsCas12a S542R (Acidaminococcus sp., UniProt U2UMQ6 1-1307, S542R;D908A;E993A;D1235A);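 also: relative affinity from the bound to unbound sequence frequency ratio in Spec-seq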
[4] = target: d-enCas12a (Acidaminococcus sp., UniProt U2UMQ6 1-1307, E174R;S542R;K548R;D908A;E993A;D1235A)
[5] = target: d-enCas12a-Ultra (Acidaminococcus sp., UniProt U2UMQ6 1-1307, E174R;S542R;K548R;M537R;F870L;D908A;E993A;D1235A);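 also: relative affinity from the bound to unbound sequence frequency ratio in Spec-seq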

B1: GCTT (dsDNA)
DNA 1: GCTATCTAGTGCTCAGTACGCACTGGCTTAGGAAACTTCTGGCAGGACCAGGTCATGAGATCGGAAGAGCACACGTCTGAACTCCAGTCA
DNA 2: TGACTGGAGTTCAGACGTGTGCTCTTCCGATCTCATGACCTGGTCCTGCCAGAAGTTTCCTAAGCCAGTGCGTACTGAGCACTAGATAGC
RNA: AAUUUCUACUCUUGUAGAUAGGAAACUUCUGGCAGGACC
Question: With B1 as the binder, how does the binding signal [1] read?
Answer: -8.74 lnKA

Question: And the binding signal [2]?
Answer: -8.39 lnKA

Question: What about the binding signal [3] of the same binder?
Answer: -8.31 lnKA

Question: What about the binding signal [4] of the same binder?
Answer: -5.83 lnKA

Question: What about the binding signal [5] of the same binder?
Answer: -3.16 lnKA

B2: GGGA (dsDNA)
DNA 1: GCTATCTAGTGCTCAGTACGCACTGGGGAAGGAAACTTCTGGCAGGACCAGGTCATGAGATCGGAAGAGCACACGTCTGAACTCCAGTCA
DNA 2: TGACTGGAGTTCAGACGTGTGCTCTTCCGATCTCATGACCTGGTCCTGCCAGAAGTTTCCTTCCCCAGTGCGTACTGAGCACTAGATAGC
RNA: AAUUUCUACUCUUGUAGAUAGGAAACUUCUGGCAGGACC
Question: Which binding signal [1] does the source give for B2 here?
Answer: -8.93 lnKA

Question: What about the binding signal [3] of the same binder?
Answer: -8.02 lnKA

Question: What about the binding signal [4] of the same binder?
Answer: -5.68 lnKA

Question: What about the binding signal [5] of the same binder?
Answer: -3.47 lnKA

B3: GGTA (dsDNA)
DNA 1: GCTATCTAGTGCTCAGTACGCACTGGGTAAGGAAACTTCTGGCAGGACCAGGTCATGAGATCGGAAGAGCACACGTCTGAACTCCAGTCA
DNA 2: TGACTGGAGTTCAGACGTGTGCTCTTCCGATCTCATGACCTGGTCCTGCCAGAAGTTTCCTTACCCAGTGCGTACTGAGCACTAGATAGC
RNA: AAUUUCUACUCUUGUAGAUAGGAAACUUCUGGCAGGACC
Question: Which binding signal [1] does the source give for B3 here?
Answer: -7.78 lnKA

Question: What about the binding signal [2] of the same binder?
Answer: -8.41 lnKA

Question: And the binding signal [3]?
Answer: -7.66 lnKA

Question: What about the binding signal [4] of the same binder?
Answer: -3.21 lnKA

Question: What about the binding signal [5] of the same binder?
Answer: -0.816 lnKA

B4: GGTC (dsDNA)
DNA 1: GCTATCTAGTGCTCAGTACGCACTGGGTCAGGAAACTTCTGGCAGGACCAGGTCATGAGATCGGAAGAGCACACGTCTGAACTCCAGTCA
DNA 2: TGACTGGAGTTCAGACGTGTGCTCTTCCGATCTCATGACCTGGTCCTGCCAGAAGTTTCCTGACCCAGTGCGTACTGAGCACTAGATAGC
RNA: AAUUUCUACUCUUGUAGAUAGGAAACUUCUGGCAGGACC
Question: How did the binding signal [1] turn out when B4 was run?
Answer: -8.4 lnKA

Question: What about the binding signal [2] of the same binder?
Answer: -8.96 lnKA

Question: And the binding signal [3]?
Answer: -8.74 lnKA

Question: What about the binding signal [4] of the same binder?
Answer: -3.44 lnKA

Question: What about the binding signal [5] of the same binder?
Answer: -0.971 lnKA

B5: GGTT (dsDNA)
DNA 1: GCTATCTAGTGCTCAGTACGCACTGGGTTAGGAAACTTCTGGCAGGACCAGGTCATGAGATCGGAAGAGCACACGTCTGAACTCCAGTCA
DNA 2: TGACTGGAGTTCAGACGTGTGCTCTTCCGATCTCATGACCTGGTCCTGCCAGAAGTTTCCTAACCCAGTGCGTACTGAGCACTAGATAGC
RNA: AAUUUCUACUCUUGUAGAUAGGAAACUUCUGGCAGGACC
Question: For B5, which binding signal [1] is on record?
Answer: -8.59 lnKA

Question: And the binding signal [2]?
Answer: -8.64 lnKA

Question: And the binding signal [3]?
Answer: -8.19 lnKA

Question: And the binding signal [4]?
Answer: -5.45 lnKA

Question: What about the binding signal [5] of the same binder?
Answer: -2.7 lnKA

B6: GTCT (dsDNA)
DNA 1: GCTATCTAGTGCTCAGTACGCACTGGTCTAGGAAACTTCTGGCAGGACCAGGTCATGAGATCGGAAGAGCACACGTCTGAACTCCAGTCA
DNA 2: TGACTGGAGTTCAGACGTGTGCTCTTCCGATCTCATGACCTGGTCCTGCCAGAAGTTTCCTAGACCAGTGCGTACTGAGCACTAGATAGC
RNA: AAUUUCUACUCUUGUAGAUAGGAAACUUCUGGCAGGACC
Question: For B6, which binding signal [1] is on record?
Answer: -8.79 lnKA

Question: And the binding signal [2]?
Answer: -8.88 lnKA

Question: What about the binding signal [3] of the same binder?
Answer: -7.55 lnKA

Question: What about the binding signal [4] of the same binder?
Answer: -4.02 lnKA

Question: What about the binding signal [5] of the same binder?
Answer: -0.927 lnKA

B7: GTGA (dsDNA)
DNA 1: GCTATCTAGTGCTCAGTACGCACTGGTGAAGGAAACTTCTGGCAGGACCAGGTCATGAGATCGGAAGAGCACACGTCTGAACTCCAGTCA
DNA 2: TGACTGGAGTTCAGACGTGTGCTCTTCCGATCTCATGACCTGGTCCTGCCAGAAGTTTCCTTCACCAGTGCGTACTGAGCACTAGATAGC
RNA: AAUUUCUACUCUUGUAGAUAGGAAACUUCUGGCAGGACC
Question: What does the source list for B7?
Answer: binding signal [1]: -7.93 lnKA; binding signal [2]: -8.87 lnKA; binding signal [3]: -7.67 lnKA; binding signal [4]: -5.45 lnKA; binding signal [5]: -3.14 lnKA

B8: GTGT (dsDNA)
DNA 1: GCTATCTAGTGCTCAGTACGCACTGGTGTAGGAAACTTCTGGCAGGACCAGGTCATGAGATCGGAAGAGCACACGTCTGAACTCCAGTCA
DNA 2: TGACTGGAGTTCAGACGTGTGCTCTTCCGATCTCATGACCTGGTCCTGCCAGAAGTTTCCTACACCAGTGCGTACTGAGCACTAGATAGC
RNA: AAUUUCUACUCUUGUAGAUAGGAAACUUCUGGCAGGACC
Question: Which results are given for B8?
Answer: binding signal [1]: -8.66 lnKA; binding signal [2]: -8.98 lnKA; binding signal [3]: -8.04 lnKA; binding signal [4]: -5.78 lnKA; binding signal [5]: -3.14 lnKA

B9: TAAA (dsDNA)
DNA 1: GCTATCTAGTGCTCAGTACGCACTGTAAAAGGAAACTTCTGGCAGGACCAGGTCATGAGATCGGAAGAGCACACGTCTGAACTCCAGTCA
DNA 2: TGACTGGAGTTCAGACGTGTGCTCTTCCGATCTCATGACCTGGTCCTGCCAGAAGTTTCCTTTTACAGTGCGTACTGAGCACTAGATAGC
RNA: AAUUUCUACUCUUGUAGAUAGGAAACUUCUGGCAGGACC
Question: Which results are given for B9?
Answer: binding signal [1]: -8.83 lnKA; binding signal [3]: -8.25 lnKA; binding signal [4]: -5.38 lnKA; binding signal [5]: -3.04 lnKA

B10: TAGA (dsDNA)
DNA 1: GCTATCTAGTGCTCAGTACGCACTGTAGAAGGAAACTTCTGGCAGGACCAGGTCATGAGATCGGAAGAGCACACGTCTGAACTCCAGTCA
DNA 2: TGACTGGAGTTCAGACGTGTGCTCTTCCGATCTCATGACCTGGTCCTGCCAGAAGTTTCCTTCTACAGTGCGTACTGAGCACTAGATAGC
RNA: AAUUUCUACUCUUGUAGAUAGGAAACUUCUGGCAGGACC
Question: How did the binding signal [1] turn out when B10 was run?
Answer: -8.98 lnKA

Question: What about the binding signal [3] of the same binder?
Answer: -8.65 lnKA

Question: And the binding signal [4]?
Answer: -5.31 lnKA

Question: And the binding signal [5]?
Answer: -3.33 lnKA

B11: TATT (dsDNA)
DNA 1: GCTATCTAGTGCTCAGTACGCACTGTATTAGGAAACTTCTGGCAGGACCAGGTCATGAGATCGGAAGAGCACACGTCTGAACTCCAGTCA
DNA 2: TGACTGGAGTTCAGACGTGTGCTCTTCCGATCTCATGACCTGGTCCTGCCAGAAGTTTCCTAATACAGTGCGTACTGAGCACTAGATAGC
RNA: AAUUUCUACUCUUGUAGAUAGGAAACUUCUGGCAGGACC
Question: How did the binding signal [1] turn out when B11 was run?
Answer: -8.42 lnKA

Question: And the binding signal [2]?
Answer: -8.04 lnKA

Question: And the binding signal [3]?
Answer: -7.99 lnKA

Question: And the binding signal [4]?
Answer: -3.27 lnKA

Question: What about the binding signal [5] of the same binder?
Answer: -1.25 lnKA

B12: TCAA (dsDNA)
DNA 1: GCTATCTAGTGCTCAGTACGCACTGTCAAAGGAAACTTCTGGCAGGACCAGGTCATGAGATCGGAAGAGCACACGTCTGAACTCCAGTCA
DNA 2: TGACTGGAGTTCAGACGTGTGCTCTTCCGATCTCATGACCTGGTCCTGCCAGAAGTTTCCTTTGACAGTGCGTACTGAGCACTAGATAGC
RNA: AAUUUCUACUCUUGUAGAUAGGAAACUUCUGGCAGGACC
Question: What does the source list for B12?
Answer: binding signal [1]: -8.83 lnKA; binding signal [3]: -7.68 lnKA; binding signal [4]: -5.65 lnKA; binding signal [5]: -3.39 lnKA

B13: TCAC (dsDNA)
DNA 1: GCTATCTAGTGCTCAGTACGCACTGTCACAGGAAACTTCTGGCAGGACCAGGTCATGAGATCGGAAGAGCACACGTCTGAACTCCAGTCA
DNA 2: TGACTGGAGTTCAGACGTGTGCTCTTCCGATCTCATGACCTGGTCCTGCCAGAAGTTTCCTGTGACAGTGCGTACTGAGCACTAGATAGC
RNA: AAUUUCUACUCUUGUAGAUAGGAAACUUCUGGCAGGACC
Question: How did the binding signal [1] turn out when B13 was run?
Answer: -8.33 lnKA

Question: And the binding signal [3]?
Answer: -7.5 lnKA

Question: What about the binding signal [4] of the same binder?
Answer: -5.3 lnKA

Question: And the binding signal [5]?
Answer: -3 lnKA

B14: TCCA (dsDNA)
DNA 1: GCTATCTAGTGCTCAGTACGCACTGTCCAAGGAAACTTCTGGCAGGACCAGGTCATGAGATCGGAAGAGCACACGTCTGAACTCCAGTCA
DNA 2: TGACTGGAGTTCAGACGTGTGCTCTTCCGATCTCATGACCTGGTCCTGCCAGAAGTTTCCTTGGACAGTGCGTACTGAGCACTAGATAGC
RNA: AAUUUCUACUCUUGUAGAUAGGAAACUUCUGGCAGGACC
Question: What does the source list for B14?
Answer: binding signal [1]: -7.24 lnKA; binding signal [2]: -6.64 lnKA; binding signal [3]: -3.52 lnKA; binding signal [4]: -2.15 lnKA; binding signal [5]: -0.457 lnKA

B15: TCCG (dsDNA)
DNA 1: GCTATCTAGTGCTCAGTACGCACTGTCCGAGGAAACTTCTGGCAGGACCAGGTCATGAGATCGGAAGAGCACACGTCTGAACTCCAGTCA
DNA 2: TGACTGGAGTTCAGACGTGTGCTCTTCCGATCTCATGACCTGGTCCTGCCAGAAGTTTCCTCGGACAGTGCGTACTGAGCACTAGATAGC
RNA: AAUUUCUACUCUUGUAGAUAGGAAACUUCUGGCAGGACC
Question: With B15 as the binder, how does the binding signal [1] read?
Answer: -7.52 lnKA

Question: And the binding signal [2]?
Answer: -7.89 lnKA

Question: And the binding signal [3]?
Answer: -3.6 lnKA

Question: What about the binding signal [4] of the same binder?
Answer: -3.12 lnKA

Question: What about the binding signal [5] of the same binder?
Answer: -0.639 lnKA
